Data on 8 compounds can be found in PubChem BioAssay (NCI).

Among the test systems are HCT-15 colon; HT29 colon; SNB-75 CNS; U251 CNS; PC-3 prostate; SK-MEL-5 melanoma; UACC-62 melanoma; LOX IMVI melanoma; SK-MEL-28 melanoma; SK-MEL-2 melanoma; EKVX NSCLC; SN12C renal; TK-10 renal; ACHN renal; CAKI-1 renal; A498 renal; CCRF-CEM leukemia; SNB-19 CNS; UO-31 renal; HL-60(TB) leukemia.
Assay in all cases: NCI-60 one-dose screen, 48 h (100 = growth as untreated, 0 = no growth, -100 = all killed)
What all share (conditions): 10 µM unless noted

“And” between values parts separate entries of the source, which are not always exact repeats. Identical values can stand only once. The panel holds about 83,000 compounds, 20% with a hit somewhere; the sample as a whole holds those more often.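 Assay: single dose, 48 h. Readout: percent growth (0 = no net growth; negative = cell death). Active: <10.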 Unmarked numbers belong to inactive results. The source made the active and inactive calls.

On to `CC[C@H](C)[C@H](NC(=O)C12CC(NC)(C1)C2)C(=O)N(C)[C@H](C[C@@H](OC(C)=O)c1nc(C(=O)N[C@@H](Cc2ccccc2)C[C@H](C)C(=O)OC)cs1)C(C)C`, for which the growth was 18.4% in the assay with HCT-15 colon; -4.54% (active) in the assay with HT29 colon; 23.5% in the assay with SNB-75 CNS; 12.7% with U251 CNS; 23.6% with PC-3 prostate; -31.7% (active) in the assay with SK-MEL-5 melanoma. The growth in the assay with UACC-62 melanoma is 45%; with LOX IMVI melanoma, 5.36% (active); in the assay on SK-MEL-28 melanoma it was 53.4%; in the assay on SK-MEL-2 melanoma, 36.7%; in the assay on EKVX NSCLC it was 37.3%; with SN12C renal, 47.2%. Moreover, the growth in the assay on TK-10 renal is 48.5%; in the assay with ACHN renal it was 33.9%; in the assay with CAKI-1 renal it was 91.2%; in the assay with A498 renal, -0.0952% (active); in the assay with CCRF-CEM leukemia, 1.27% (active).

As for `CCN1C(=O)NC(=O)C(C)(N2C(=O)c3c(F)c(F)c(F)c(F)c3C2=O)C1=O` (configuration not stated), the growth in the assay on HT29 colon was 6.44% (active); in the assay on SNB-75 CNS, 64.6%; in the assay on SNB-19 CNS it was 49.3%; in the assay on U251 CNS, -25.4% (active); in the assay with PC-3 prostate, 12.3%; with SK-MEL-5 melanoma, 54.1%. Moreover, the growth is 10.4% in the assay on UACC-62 melanoma; -13.9% (active) in the assay on LOX IMVI melanoma; -45.5% (active) in the assay on SK-MEL-28 melanoma; 16.8% with SK-MEL-2 melanoma; 104% in the assay with EKVX NSCLC; 33.6% with SN12C renal. Also, the growth in the assay on UO-31 renal is 25.1%; in the assay with TK-10 renal, 34.5%; in the assay on ACHN renal, -57.7% (active); in the assay on CAKI-1 renal, -46.7% (active); in the assay with A498 renal, 99.2%; with HL-60(TB) leukemia it was -70.3% (active). In addition, the growth in the assay with CCRF-CEM leukemia is 19.5%.

As for `Nc1nc(=S)nc(N)[nH]1`, the growth in the assay with HCT-15 colon is 101%; with HT29 colon it was 104%; in the assay with U251 CNS, 97%; with SK-MEL-5 melanoma, 103%; in the assay with UACC-62 melanoma it was 101%; with SK-MEL-28 melanoma, 100%. Further, the growth is 101% in the assay with SK-MEL-2 melanoma; 92.9% in the assay on EKVX NSCLC; 80.5% in the assay with SN12C renal; 136% in the assay with TK-10 renal; 103% with ACHN renal; 101% with CAKI-1 renal. In addition, the growth in the assay with A498 renal was 98.4%; in the assay with HL-60(TB) leukemia, 92.6%.

With `COc1ccc(N)cc1N`, the growth is 102% with HCT-15 colon; 113% in the assay with HT29 colon; 88.7% with SNB-75 CNS; 106% in the assay on U251 CNS; 88.2% in the assay with PC-3 prostate; 105% in the assay with SK-MEL-5 melanoma. Also, the growth in the assay with UACC-62 melanoma is 105%; with LOX IMVI melanoma it was 100%; in the assay on SK-MEL-28 melanoma, 120%; in the assay with EKVX NSCLC it was 107%; in the assay with UO-31 renal, 70.8%; in the assay with TK-10 renal, 148%. In addition, the growth is 101% with ACHN renal; 101% in the assay on CAKI-1 renal; 122% in the assay with A498 renal; 128% in the assay with HL-60(TB) leukemia; 111% with CCRF-CEM leukemia.

On to `O=C(O)C(F)F`, for which the growth is 100% in the assay with HT29 colon; 113% in the assay on SNB-75 CNS; 111% in the assay with SNB-19 CNS; 108% with U251 CNS; 105% with PC-3 prostate; 99.7% in the assay with SK-MEL-5 melanoma. The growth with UACC-62 melanoma is 102%; in the assay with LOX IMVI melanoma, 99%; in the assay with SK-MEL-28 melanoma, 116%; with SK-MEL-2 melanoma, 120%; in the assay on EKVX NSCLC it was 101%; in the assay on SN12C renal, 104%. The growth in the assay on UO-31 renal is 94.9%; in the assay with TK-10 renal, 97.7%; in the assay on ACHN renal, 116%; in the assay on CAKI-1 renal, 102%; in the assay with HL-60(TB) leukemia, 96%; in the assay with CCRF-CEM leukemia, 110%.

Take `N#CC(C#N)=Cc1cccc(F)c1`: the growth was 105% with HCT-15 colon; 104% with HT29 colon; 103% with U251 CNS; 100% in the assay on PC-3 prostate; 101% in the assay with SK-MEL-5 melanoma; 98.2% in the assay on UACC-62 melanoma. The growth in the assay with LOX IMVI melanoma was 98.9%; in the assay on SK-MEL-28 melanoma it was 111%; in the assay on SK-MEL-2 melanoma, 112%; in the assay on EKVX NSCLC it was 102%; with SN12C renal it was 101%; in the assay with UO-31 renal, 95.9%. For the same compound, the growth in the assay on TK-10 renal is 104%; in the assay with ACHN renal, 106%; with CAKI-1 renal, 99.6%; with CCRF-CEM leukemia, 101%.

In the case of `COc1cc(/C=C\[N+](=O)[O-])ccc1OCc1ccccc1`, the growth in the assay on HT29 colon was 4.62% (active); with SNB-75 CNS it was 79.2%; in the assay with SNB-19 CNS, 36.5%; in the assay with U251 CNS, 5.01% (active); with PC-3 prostate, 23%; in the assay on SK-MEL-5 melanoma, 65.2%. In addition, the growth in the assay on UACC-62 melanoma is 30.5%; with LOX IMVI melanoma it was -83.3% (active); in the assay on SK-MEL-28 melanoma it was 18.5%; in the assay with SK-MEL-2 melanoma, 89.5%; in the assay with EKVX NSCLC, 91.5%; in the assay with SN12C renal, 56.6%. For the same compound, the growth in the assay with UO-31 renal is 30.2%; with TK-10 renal it was 66.3%; in the assay on ACHN renal it was 46.4%; with CAKI-1 renal, 73.7%; in the assay with A498 renal, 71.1%; in the assay on HL-60(TB) leukemia it was 3.4% (active). The growth in the assay with CCRF-CEM leukemia is 14.5%.

Take `O=C(O)C(O)c1ccc(Cl)cc1` (configuration not stated): the growth is 102% with HCT-15 colon; 116% and 104% in the assay on HT29 colon; 100% and 112% in the assay on SNB-75 CNS; 106% and 100% in the assay with U251 CNS; 92.7% and 103% in the assay on PC-3 prostate; 81.4% and 106% in the assay with SK-MEL-5 melanoma. In addition, the growth in the assay on UACC-62 melanoma is 103% and 106%; in the assay on LOX IMVI melanoma it was 101% and 106%; with SK-MEL-28 melanoma, 106% and 109%; in the assay on EKVX NSCLC it was 102% and 120%; in the assay with SN12C renal, 100% and 107%; with TK-10 renal it was 99% and 105%. The growth is 112% and 108% in the assay with ACHN renal; 97.6% and 104% in the assay with CAKI-1 renal; 102% and 106% with A498 renal; 101% with HL-60(TB) leukemia; 106% in the assay on CCRF-CEM leukemia.
